Paper PMC8384837, “Expanding the binding specificity for RNA recognition by a PUF domain”

Legend:
Assay in all cases: yeast three-hybrid, YBZ-1, SC-Leu-His + 0.5 mM 3-AT, 4 days
Conditions in all cases: tags: N-Gal4 AD-HA kept; label: inside an RPR1-promoter hybrid RNA with tandem MS2 sites; ssRNA
[1] = biological target: PUM1 PUF domain R1-KKD (Homo sapiens, UniProt Q14671 828-1176, S863K;R864K;Q867D)
How it was run: (§1)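 Sequencing with Illumina followed PCR amplification of the repeat regions from transformants grown four days on SC-Leu (input) or SC-Leu-His + 0.5 mM 3-AT (selection). The transformants were strain YBZ-1 with a LexA–MS2 coat fusion and a HIS3 reporter, carrying Pumilio-1 PUF domain libraries and matching RNA elements. The interaction score is the log change in variant frequency from input to selection, computed in log2 with a pseudocount of 1 for absent variants.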

[2] = biological target: PUM1 PUF domain R1-GWK (Homo sapiens, UniProt Q14671 828-1176, S863G;R864W;Q867K)
How it was run: as §1

[3] = biological target: PUM1 PUF domain R7-ERR (Homo sapiens, UniProt Q14671 828-1176, S1079E;N1080R;E1083R)
How it was run: as §1

[4] = biological target: PUM1 PUF domain R4-SPQ (Homo sapiens, UniProt Q14671 828-1176, N971S;H972P)
How it was run: as §1

[5] = biological target: T1, PUM1 PUF domain R6-VFL (Homo sapiens, UniProt Q14671 828-1176, N1043V;Y1044F;Q1047L)
T1 sequence: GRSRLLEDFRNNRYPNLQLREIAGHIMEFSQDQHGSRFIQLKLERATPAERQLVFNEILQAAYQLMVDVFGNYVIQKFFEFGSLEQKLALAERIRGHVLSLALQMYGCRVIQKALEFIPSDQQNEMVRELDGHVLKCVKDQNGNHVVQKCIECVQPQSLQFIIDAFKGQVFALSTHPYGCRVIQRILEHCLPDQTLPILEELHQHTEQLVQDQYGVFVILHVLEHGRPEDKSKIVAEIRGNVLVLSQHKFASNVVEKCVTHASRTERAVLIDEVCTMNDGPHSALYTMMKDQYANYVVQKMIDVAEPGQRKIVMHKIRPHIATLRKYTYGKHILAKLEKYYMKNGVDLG
How it was run: as §1

[6] = biological target: PUM1 PUF domain R5-PHQ (Homo sapiens, UniProt Q14671 828-1176, C1007P;R1008H)
How it was run: as §1

[7] = biological target: PUM1 PUF domain R5-NVR (Homo sapiens, UniProt Q14671 828-1176, C1007N;R1008V;Q1011R)
How it was run: as §1

[8] = biological target: PUM1 PUF domain R4-NCG (Homo sapiens, UniProt Q14671 828-1176, H972C;Q975G)
How it was run: as §1

Sequence: GGCUAGAACUAGUGGAUCCCCCGGCGCCCGGCGGCUCGAGCCCGGGUAAGUGUAAAUUGUCUGCAUGCCGCCGGGCGCCAUGCCUGCAGGUCGACUCUAGAAAACAUG
- binding signal [1]: 3.36 log2 enrichment (interaction score)
- binding signal [2]: 3.01 log2 enrichment (interaction score)

Sequence: GGCUAGAACUAGUGGAUCCCCCGGCGCCCGGCGGCUCGAGCCCGGGUAAGUGUAAAUCGUCUGCAUGCCGCCGGGCGCCAUGCCUGCAGGUCGACUCUAGAAAACAUG
- binding signal [2]: 3.6 log2 enrichment (interaction score)

Sequence: GGCUAGAACUAGUGGAUCCCCCGGCGCCCGGCGGCUCGAGCCCGGGUAAGUCUAAAUAGUCUGCAUGCCGCCGGGCGCCAUGCCUGCAGGUCGACUCUAGAAAACAUG
- binding signal [3]: 1.25 log2 enrichment (interaction score)

Sequence: GGCUAGAACUAGUGGAUCCCCCGGCGCCCGGCGGCUCGAGCCCGGGUAAGUUUAAAUAGUCUGCAUGCCGCCGGGCGCCAUGCCUGCAGGUCGACUCUAGAAAACAUG
- binding signal [3]: 3.08 log2 enrichment (interaction score)

Sequence: GGCUAGAACUAGUGGAUCCCCCGGCGCCCGGCGGCUCGAGCCCGGGUAAGUGUAAAUAGUCUGCAUGCCGCCGGGCGCCAUGCCUGCAGGUCGACUCUAGAAAACAUG
- binding signal [4]: 3.02 log2 enrichment (interaction score)
- binding signal [5]: 1.07 log2 enrichment (interaction score)
- binding signal [6]: 3.63 log2 enrichment (interaction score)

Sequence: GGCUAGAACUAGUGGAUCCCCCGGCGCCCGGCGGCUCGAGCCCGGGUAAGUGUUAAUAGUCUGCAUGCCGCCGGGCGCCAUGCCUGCAGGUCGACUCUAGAAAACAUG
- binding signal [7]: 4.09 log2 enrichment (interaction score)

Sequence: GGCUAGAACUAGUGGAUCCCCCGGCGCCCGGCGGCUCGAGCCCGGGUAAGUGUCAAUAGUCUGCAUGCCGCCGGGCGCCAUGCCUGCAGGUCGACUCUAGAAAACAUG
- binding signal [7]: 2.77 log2 enrichment (interaction score)

Sequence: GGCUAGAACUAGUGGAUCCCCCGGCGCCCGGCGGCUCGAGCCCGGGUAAGUGUAUAUAGUCUGCAUGCCGCCGGGCGCCAUGCCUGCAGGUCGACUCUAGAAAACAUG
- binding signal [8]: 3.59 log2 enrichment (interaction score)
